Results published in PubChem BioAssay AID493034 (The Scripps Research Institute Molecular Screening Center, 2011).
Screen size: about 2,400 compounds; about 2,200 (92%) were called active.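 How the source made its calls: active means mean inhibition over triplicate runs exceeds the cutoff derived for the earlier primary screen (cut at about 25% in these data); inactive means the rest.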 So high a share suggests a set chosen from earlier hits. This is one part of the list.

What follows are compounds tested against Platelet-activating factor acetylhydrolase IB subunit alpha2 (Homo sapiens) (UniProt P68402) (assay: inhibition of human PAFAH1B2 catalytic subunit – biochemical, fluorescence polarization, FP-rhodamine probe, triplicate, confirmation (AID 493034;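 further: 0% = enzyme with DMSO and 100% = wells lacking PAFAH1B2 protein; inhibitors lower polarization by leaving the probe unbound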)). Details: recombinant PAFAH1B2, FP-rhodamine probe fluorescence polarization; at 3.39 µM; hits give high values.
Platelet-activating factor acetylhydrolase IB subunit alpha2 (Homo sapiens), sequence (P68402 whole entry, looked up): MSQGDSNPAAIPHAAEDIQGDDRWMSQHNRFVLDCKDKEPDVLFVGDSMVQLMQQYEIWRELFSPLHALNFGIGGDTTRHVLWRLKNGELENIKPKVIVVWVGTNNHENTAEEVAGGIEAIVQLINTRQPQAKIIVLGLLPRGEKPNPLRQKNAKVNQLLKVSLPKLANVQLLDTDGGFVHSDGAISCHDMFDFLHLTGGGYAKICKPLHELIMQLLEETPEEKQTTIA

inhibition, inactive:
CC(NC(=O)c1cc2cc(Br)ccc2oc1=N)c1ccccc1 (stereo not drawn) 21.8%
CC(C)(C)Cc1nnc(NS(=O)(=O)c2ccc(F)cc2)s1 20.3%
CC1(COS(N)(=O)=O)CCCCC1 16.8%
N#C/C(=C\c1cc2c(cc1Br)OCO2)c1ccc(C(=O)O)cc1 23.6%
CCCCc1cc(=O)oc2cc(C)cc(OCC(=O)NC(Cc3ccc(Cl)cc3)C(=O)O)c12 (stereo not drawn) 22.2%
CCc1ccc(S(=O)(=O)NCCc2csc(-c3ccccc3)n2)s1 22.1%
CC1CCN(S(=O)(=O)c2ccc(NC(=O)CN3CCCCCC3)cc2)CC1 20.4%
CCn1c(SCC(=O)N(C)C)nc2cc(S(=O)(=O)N3CCOCC3)ccc21 4.4%
CNC(=S)N(Cc1ccc(OC)cc1)C1CC(=O)N(c2ccc(Cl)cc2)C1=O (stereo not drawn) 23.9%
CCC(=O)Nc1cc(C)c(NC(=O)C23CC4CC(CC(C4)C2)C3)cn1 22.1%
Clc1ccc(OCCSCc2nc3ccccc3[nH]2)cc1 22.6%

inhibition, active:
Cc1ccc(NS(=O)(=O)c2cc([N+](=O)[O-])ccc2NNC(=S)Nc2cccc(Cl)c2)c(C)c1 30.2%
Cc1ccc(S(=O)(=O)N2[C@@H](c3ccc(C(C)(C)C)cc3)C(C(=O)O)=CC[C@H]2c2cccc(Cl)c2)cc1 70.5%
O=C(NCc1ccccc1)C12CC3CC(CC(Br)(C3)C1)C2 27.1%
O=c1[nH]c2c(s1)C(c1ccccc1)C1C3CCC(C3)C1S2 (stereo not drawn) 36.8%
Clc1ccc(SCCn2ccnc2)cc1 37.8%
Cc1ccc(-c2csc(N)n2)cc1 63.1%
CCc1ccc(-c2nc(CSCC(=O)N3CCN(c4ccccn4)CC3)c(C)o2)cc1 53%
CCOc1cc(/C=C(/C#N)c2ccc(Cl)cc2)cc(Cl)c1OCC(=O)O 42.5%
C=C[C@]1(C)C=C2CC[C@H]3[C@@](C)(CCC[C@@]3(C)C(=O)O)[C@@H]2CC1 30.9%
C=C1C(=O)[C@@]23[C@H](O)C[C@@H]4C(C)(C)CC[C@H](O)[C@@]4(C)[C@@H]2CC[C@@H]1[C@H]3O 84.8%
C[C@H](CO)N1C[C@H](C)[C@@H](CN(C)C(=O)Nc2ccc(C(F)(F)F)cc2)Oc2c(NC(=O)Nc3ccc(C(F)(F)F)cc3)cccc2C1=O 62.5%
O=C(CCl)N(c1ccccc1)C1CCCCC1 29.2%
